Most compounds without a hit are left out; they make up all but 4.8% or so of the library.
DAX1 inh-1 – inhibitors of human orphan nuclear receptor DAX1 (NR0B1). HEK293 Gal4-DAX1 luciferase reporter, luminescence. inhibition, % at 6.75 µM. 340,000 compounds, 0.99% hits;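 active = inhibition above the mean over all tested compounds plus 3 SD, cut at about 4.2% in these data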;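 note: 0% = DAX1-transfected cells with DMSO and 100% = empty-vector control cells with DMSO; inhibition shows as a rise in luminescence from relieved DAX1 repression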
SMARCA2 activ – SMARCA2 function activation, primary screen | MG213 cells, MMTV-luciferase reporter, dexamethasone, overnight | AID 652017 | 370,000 compounds, 1% hits | activation, % at 9.1 µM; in the data active = activation above about 7.8%;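 note: 0% = vehicle wells and 100% = reference activator wells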
ssDAF12 agonist – activators of S. stercoralis DAF-12 nuclear receptor. HEK293 ssDAF-12/GRIP1 lit1-tk-luc reporter, luminescence; % of 3 µM dafachronic acid response. AID 652126. 370,000 compounds, 1% hits. activation, % at 6.8 µM;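 active = activation above the mean over all tested compounds plus 3 SD, cut at about 0.9% in these data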;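 note: 0% = DMSO-only wells and 100% = 3 µM delta7-dafachronic acid wells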
hgDAF-12 ag – hgDAF-12 agonism, primary luciferase screen. HEK293 GAL4-hgDAF12 UAS-luciferase reporter, agonist luminescence; normalized to butyrate control. activation, % at 6.8 µM. 370,000 compounds, 1.8% hits. AID 687014;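 active = activation above a cutoff set at the mean of all screened compounds plus 3 SD, cut at about 10% in these data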;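 note: 0% = DMSO wells and 100% = sodium butyrate wells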
hcDAF-12 act – activates DAF-12 receptor from parasite H. contortus | HEK293 hcDAF-12 lit1-tk-luc reporter, luminescence; 0% DMSO, 100% Δ7-dafachronic acid | AID 652067 | activation, % at 6.8 µM | 370,000 compounds, 1.4% hits;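 active = activation above the mean of all tested compounds plus 3 SD, cut at about 5.5% in these data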;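 note: 100% = response to 3 µM Δ7-dafachronic acid high control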
DAX1 inh-2 – blocks DAX1 repression of SF-1 activated StAR promoter | HEK293T StAR-luciferase reporter, SF-1/DAX-1 repression relief | inhibition, % at 6.8 µM | 370,000 compounds, 1.1% hits | AID 652010;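 active = inhibition above the mean over all tested compounds plus 3 SD, cut at about 3.6% in these data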;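 note: 0% = DAX-1 cells with DMSO and 100% = cells lacking DAX-1 with DMSO; higher inhibition means more luminescence from relief of DAX-1 repression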
LXRb hcDAF ctr – counter-screen for hcDAF-12 agonists: agonists of human LXR-beta; AID 743027; HEK293 Gal4-LXR tk-luc reporter, luminescence, 24 h; normalized: DMSO 0%, positive control 100%; activation, % at 6.8 µM; shares compounds with hcDAF-12 act; 3,400 tested, under 10 active;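 active = mean percent activation of the reporter above a cutoff set as the average over tested compounds plus their standard deviation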
Target sequence (P55055 whole entry, looked up, the tested form may be a part): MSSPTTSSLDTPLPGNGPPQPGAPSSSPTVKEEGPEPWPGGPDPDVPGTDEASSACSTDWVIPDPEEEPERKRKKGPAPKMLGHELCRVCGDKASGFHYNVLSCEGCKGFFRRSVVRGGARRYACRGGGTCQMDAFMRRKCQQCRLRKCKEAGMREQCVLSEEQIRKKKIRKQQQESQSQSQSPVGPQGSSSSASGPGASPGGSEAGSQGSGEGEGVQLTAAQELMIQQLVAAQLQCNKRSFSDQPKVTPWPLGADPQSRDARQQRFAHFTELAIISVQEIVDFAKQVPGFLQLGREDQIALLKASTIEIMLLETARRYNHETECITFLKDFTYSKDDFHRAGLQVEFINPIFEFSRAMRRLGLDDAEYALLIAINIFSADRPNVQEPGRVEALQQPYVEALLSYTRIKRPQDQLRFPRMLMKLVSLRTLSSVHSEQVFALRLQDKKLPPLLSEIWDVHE
hcDAF12 ag – confirmation of H. contortus DAF-12 agonists; shares compounds with hcDAF-12 act; HEK293 hcDAF-12 lit1-tk-luc reporter, luminescence; % of Δ7-dafachronic acid response; activation, % at 6.8 µM; 3,400 compounds, 61% hits; AID 743032;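 active = mean activation across triplicate tests above the threshold derived from the earlier primary screen, cut at about 5.5% in these data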;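 note: 0% = DMSO only wells and 100% = 3 µM Δ7-dafachronic acid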
* hit, by the source's call; ! = a repeat was not active.

How did OC(CN1CCCCC1)c1c[nH]c2ccccc12 (configuration not stated) do in these assays?
DAX1 inh-1: 2; SMARCA2 activ: -3; ssDAF12 agonist: 0; hgDAF-12 ag: 0; hcDAF-12 act: 8.0*; DAX1 inh-2: 0; LXRb hcDAF ctr: 0; hcDAF12 ag: 4

Results for CN(C)C(=O)Oc1cccc2c(OC(=O)N(C)C)cccc12 ?
DAX1 inh-1: 0; SMARCA2 activ: -3; ssDAF12 agonist: -1; hgDAF-12 ag: -1; hcDAF-12 act: -1; DAX1 inh-2: 1

How did CCOP(=O)(OCC)C1(O)C(=O)Nc2ccccc21 (configuration not stated) do in these assays?
DAX1 inh-1: 1; SMARCA2 activ: 0; ssDAF12 agonist: 0; hgDAF-12 ag: 0; hcDAF-12 act: 7.1*; DAX1 inh-2: 0; LXRb hcDAF ctr: 0; hcDAF12 ag: 3

What do the screens show for `COc1ccc(P2(=O)Nc3ccccc3N2)cc1`?
DAX1 inh-1: 0; SMARCA2 activ: 1; ssDAF12 agonist: 1.4*; hgDAF-12 ag: 6; hcDAF-12 act: 8.0*; DAX1 inh-2: 2; LXRb hcDAF ctr: 1; hcDAF12 ag: 5

What do the screens show for `COc1ccc(-c2nn(CCC#N)cc2C(=O)Nc2ccccc2Cl)cc1`?
DAX1 inh-1: 0; SMARCA2 activ: 0; ssDAF12 agonist: -2; hgDAF-12 ag: -1; hcDAF-12 act: -1; DAX1 inh-2: -1

What do the screens show for `Fc1ccc(CN2CCN(c3ccc(Cl)cc3)CC2)cc1`?
DAX1 inh-1: -2; SMARCA2 activ: 1; ssDAF12 agonist: -1; hgDAF-12 ag: 2; hcDAF-12 act: -1; DAX1 inh-2: 0

What do the screens show for `CC/C(=N\N1CCCCCC1)c1c(O)n(-c2ccc(C)cc2)c(=O)[nH]c1=O`?
DAX1 inh-1: -1; SMARCA2 activ: -5; ssDAF12 agonist: -1; hgDAF-12 ag: -2; hcDAF-12 act: -2; DAX1 inh-2: 0

Results for O=C(CN1CCCCC1)c1cccc(Br)c1 ?
DAX1 inh-1: 1; SMARCA2 activ: 0; ssDAF12 agonist: -1; hgDAF-12 ag: -1; hcDAF-12 act: -1; DAX1 inh-2: 0

How did CC(=O)O[C@@]12CO[C@@H]1C[C@H](O)[C@@]1(C)C(=O)[C@H](O)C3=C(C)[C@@H](OC(=O)[C@H](O)[C@@H](NC(=O)c4ccccc4)c4ccccc4)C[C@@](O)([C@@H](OC(=O)c4ccccc4)C12)C3(C)C (some centres not stated) do in these assays?
DAX1 inh-1: -3; SMARCA2 activ: 2; ssDAF12 agonist: -2; hgDAF-12 ag: 1; hcDAF-12 act: -3; DAX1 inh-2: -4

How did Cc1ccc(C(=O)C2CN(C)CC2C(=O)c2ccc(C)cc2)cc1 (configuration not stated) do in these assays?
DAX1 inh-1: 2; SMARCA2 activ: 1; ssDAF12 agonist: -1; hgDAF-12 ag: 11*; hcDAF-12 act: 0; DAX1 inh-2: 1

Results for CN1CCN(c2ccc(C=O)cc2)CC1 ?
DAX1 inh-1: 0; SMARCA2 activ: 2; ssDAF12 agonist: -1; hgDAF-12 ag: -2; hcDAF-12 act: -1; DAX1 inh-2: 0

Results for O=C1c2ccccc2-c2cc3ccccc3cc21 ?
DAX1 inh-1: 2; SMARCA2 activ: 8; ssDAF12 agonist: 1; hgDAF-12 ag: 6; hcDAF-12 act: 6.6*; DAX1 inh-2: 0; LXRb hcDAF ctr: 0; hcDAF12 ag: 7.1*

How did COc1ccccc1N1CCN(Cc2ccc(Br)s2)CC1 do in these assays?
DAX1 inh-1: 6.5*; SMARCA2 activ: 1; ssDAF12 agonist: 1; hgDAF-12 ag: 1; hcDAF-12 act: -1; DAX1 inh-2: -1

How did Nc1ccccc1C(=O)OCCOc1ccccc1 do in these assays?
DAX1 inh-1: 1; SMARCA2 activ: 3; ssDAF12 agonist: 0; hgDAF-12 ag: 11*; hcDAF-12 act: 9.3*; DAX1 inh-2: 4.3*; LXRb hcDAF ctr: 2; hcDAF12 ag: 7.5*

What do the screens show for `COc1cc(CNCCc2c[nH]c3ccccc23)cc(OC)c1`?
DAX1 inh-1: 1; SMARCA2 activ: 1; ssDAF12 agonist: -1; hgDAF-12 ag: 0; hcDAF-12 act: 8.5*; DAX1 inh-2: 0; LXRb hcDAF ctr: 0; hcDAF12 ag: 1

Results for CN(C)C(Cc1ccccc1)C(=O)c1c[nH]c2ccccc12 (configuration not stated) ?
DAX1 inh-1: -1; SMARCA2 activ: 0; ssDAF12 agonist: 0; hgDAF-12 ag: 2; hcDAF-12 act: 6.8*; DAX1 inh-2: 1; LXRb hcDAF ctr: 0; hcDAF12 ag: 2

Results for CC(=O)Nc1ccc(OC(=O)N(C)C)cc1 ?
DAX1 inh-1: 0; SMARCA2 activ: -2; ssDAF12 agonist: -1; hgDAF-12 ag: 1; hcDAF-12 act: -1; DAX1 inh-2: 1

How did CC1=CC(=O)NP(=O)(Oc2ccc3ccccc3c2)N1 (configuration not stated) do in these assays?
DAX1 inh-1: 0; SMARCA2 activ: 3; ssDAF12 agonist: -1; hgDAF-12 ag: 0; hcDAF-12 act: -1; DAX1 inh-2: 1

Results for COc1cccc(/C=C2\N=C(c3cncc(Br)c3)OC2=O)c1 ?
DAX1 inh-1: 2; SMARCA2 activ: 0; ssDAF12 agonist: -1; hgDAF-12 ag: 3; hcDAF-12 act: -2; DAX1 inh-2: 0

How did Cc1ccc(CN2CCN(CC(=O)N3CCC4(CC3)OCCO4)C2=O)cc1 do in these assays?
DAX1 inh-1: 1; SMARCA2 activ: -1; ssDAF12 agonist: -1; hgDAF-12 ag: -2; hcDAF-12 act: -2; DAX1 inh-2: 0

How did O=c1[nH]c(=S)[nH]c(O)c1N=Nc1ccc(OC(F)F)cc1 do in these assays?
DAX1 inh-1: 4.4*; SMARCA2 activ: 3; ssDAF12 agonist: 0; hgDAF-12 ag: 4; hcDAF-12 act: 1; DAX1 inh-2: 2

What do the screens show for `COc1ccc(-c2cc(=NCCCCCC(=O)O)c3cc(C)ccc3o2)cc1`?
DAX1 inh-1: 1; SMARCA2 activ: 3; ssDAF12 agonist: -1; hgDAF-12 ag: 11*!; hcDAF-12 act: 2; DAX1 inh-2: 2

Results for COc1ccc(NP2(=O)NCCCN2)cc1 ?
DAX1 inh-1: -1; SMARCA2 activ: -1; ssDAF12 agonist: -1; hgDAF-12 ag: 1; hcDAF-12 act: -1; DAX1 inh-2: 1
